# According to PubChem BioAssay AID624304 (Sanford-Burnham Center for Chemical Genomics, 2012):
# The whole screen tested about 360,000 compounds, of which about 1,800 (0.5%) were called active. For the sample, actives were picked, then their nearest neighbours and some compounds at random. Unmarked numbers belong to inactive results.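 How the source made its calls: active means interference check ratio from 0.5 to 1.5 plus GFP to RFP signal ratio inhibition reaching or exceeding a fixed threshold (cut at about 30% in these data, passing the limit was not always enough); inactive means the rest.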
# Assay: suppressors of acrylamide-induced Pgst-4::GFP reporter in worms, primary screen, SKN-1 inhibitor project, whole organism, uHTS, GFP/RFP fluorescence ratio, strain VP596 (AID 624304)
# Conditions: C. elegans VP596 Pgst-4::GFP/RFP ratio, 24 h, at 21.8 µM, hits give high values
row,Compound,inhibition
1,Cc1cc(C)c2nc(-c3cccnc3)cc(C(=O)Nc3ccc(S(=O)(=O)Nc4onc(C)c4C)cc3)c2c1,0.27%
2,CCOC(=O)[C@]12CCCC=C1N(CCC1=CCCCC1)C(=O)[C@H](CC(=O)N1CCOCC1)C2,6.43%
3,COc1ccc(CC(NC(C)=O)C(=O)N2CCN(C(=O)Nc3cccc(Cl)c3)CC2)cc1OC (stereo unspecified),40.7% (active)
4,CC(=O)N1CCN(C(=O)C2(NC(=O)Nc3ccc(C)cc3)CCCCC2)CC1,-13.7%
5,CC(=O)Nc1ccc(NC(=O)CSc2nnc(COc3ccccc3C)n2CC2CCCO2)cc1 (stereo unspecified),-7.59%
6,CC(C)CN1CC(C)C(=O)N(c2ccccc2)C1=S (stereo unspecified),6.3%
7,CNc1cc(-c2c(OC)cccc2OC)ncn1,4.47%
8,COc1ccccc1C1=CC(=O)C[C@H](c2ccc(F)cc2)C1,8.41%
9,CCn1nccc1C(=O)Nc1ccc(S(=O)(=O)NC23CC4CC(CC(C4)C2)C3)cc1,5.56%
10,COc1ccc(OC)c(/C(C)=N\NC(=O)c2cc3cc(Cl)ccc3n2C)c1,1.75%
11,CCN(CC)c1ccc2oc(=O)c(C)nc2c1,40.8% (active)
12,CC(=O)c1c(C)n([O-])c2ccccc2[n+]1=O,36.9% (active)
13,CC(C=Cc1ccccc1)=NNS(=O)(=O)c1ccc([N+](=O)[O-])cc1,21.6%
14,Fc1ccc(COc2ccc(-c3nnco3)cc2)cc1,77.7% (active)
15,CCS(=O)(=O)c1ccc(-c2cccc(NC(=O)c3ccc(Br)o3)c2)nn1,19.3%
16,Clc1ccc(Nc2ccc3ccccc3n2)cc1,47.2% (active)
17,CCC(Cc1ccccc1)NS(=O)(=O)c1ccc2c(c1)NC(=O)CS2 (stereo unspecified),-5.64%
18,Cc1c(NC(=S)Nc2ccccc2)c(=O)n(-c2ccccc2)n1C,13.7%
19,CC(NC(=O)c1ccco1)C(=O)Nc1nc(-c2ccccn2)cs1 (stereo unspecified),-5.6%
20,N#CC1(Nc2ccc(-c3ccc(Cl)cc3)cc2)CCCC1,69% (active)
21,CC(=O)Nc1ccc(NC(=O)[C@@H](NC(=O)c2cccc(C)c2)C(C)C)cc1,12.9%
22,CCOC(=O)N1CCN(C(=O)c2ccc(CN(c3ccc(C)c(C)c3)S(C)(=O)=O)cc2)CC1,6.59%

row,Compound,inhibition
1,CCN(CC)S(=O)(=O)c1ccc(N(C)Cc2cccc(OC)c2OC)nc1,13.3%
2,CC(=O)N(CN1C(=O)C2CC=CCC2C1=O)c1cccc(Cl)c1 (stereo unspecified),36.1% (active)
3,CCOc1ccc(OCC)c(NC(=O)CN(C)S(=O)(=O)c2cccc3nsnc23)c1,27.2%
4,CC(C)c1ccc(NC(=O)COC(=O)c2ccc(CN3CCCC3=O)cc2)cc1,-1.54%
5,Nc1nonc1-c1noc(-c2ccc(Br)o2)n1,34.9%
6,CC(C)(C)C(=O)CSc1nc2ccccc2o1,-6.68%
7,O=S1(=O)CSCS(=O)(=O)C1,10.6%
8,O=C(CCCC(=O)N(CC(=O)NC1CCCC1)Cc1ccccc1Cl)Nc1ccccn1,12%
9,CC1Cc2ccccc2N1C(=O)CSc1nnc(C2CC2)n1C (stereo unspecified),8.36%
10,CCCCN1C(=S)NC[C@@H]1C(C)CC (stereo partly specified),-0.152%
11,FC(F)(F)c1ccc2nnc(-c3c(Cl)cccc3Cl)n2c1,13.4%
12,CC(CCc1ccccc1)NC(=O)COC(=O)c1ccc(F)cc1 (stereo unspecified),3.96%
13,CC/C(=N/Nc1ccccc1)c1cnnc(SC)n1,10.2%
14,CCN(CC)S(=O)(=O)c1ccc(N(C)CCc2ccc(OC)c(OC)c2)nc1,43% (active)
15,O=C(NCCc1ccccc1)C1CCC(Cn2c(=O)c3ccccc3n(Cc3cccnc3)c2=O)CC1 (stereo unspecified),2.01%
16,CC(=O)N1CCN(c2ccc(NCc3ccc(C(C)C)cc3)cc2)CC1,36.1% (active)
17,O=C(CSc1cccc[n+]1[O-])c1ccc(-c2ccccc2)cc1,-20.6%
18,OC(c1ccc(Cl)c(F)c1)c1ncc(-c2ccccc2Cl)[nH]1 (stereo unspecified),20.6%
19,Cn1c(CC(=O)Nc2ccc(F)cc2)nnc1SCC(=O)NC1CCCCC1,7.79%
20,COc1cccc(NC(=S)C(C#N)=C2N(C)c3ccccc3N2C)c1,-3.75%
21,CC(=O)c1ccc(N2CCN(C(=O)CCNC(=O)Cn3ccc4ccccc4c3=O)CC2)cc1,-6.32%
22,O=S(=O)(c1ccc(Sc2nnc3ccccn23)nc1)N1CCOCC1,10.2%

row,Compound,inhibition
1,Cc1ccc(C)c(S(=O)(=O)N2CC(=O)Nc3ccccc32)c1,-15.3%
2,COCCN1C(=O)N(c2ccc(Cl)cc2)C(=O)C1CC(=O)Nc1cc(OC)cc(OC)c1 (stereo unspecified),17%
3,COc1cccc(CNc2nc(NCc3ccccc3OC)nc3ccsc23)c1,43.2% (active)
4,CC(=O)c1ccccc1OCc1ccc(C(=O)c2ccccc2)cc1,12.8%
5,COC(=O)c1ccccc1N=NNc1ccc([N+](=O)[O-])cc1,20.6%
6,N/C(=N\OC(=O)Nc1ccccc1)c1ccno1,11.3%
7,CC(C)C1CCN(C(=O)C2CCC(=O)N(C3CCCCCC3)C2)CC1 (stereo unspecified),-2.6%
8,COc1ccc(C(O)c2nc(-c3ccc(OC)nc3)cs2)cc1 (stereo unspecified),-3.44%
9,CC(Oc1ccc(Cl)cc1)C(=O)OCC(=O)Nc1ncc(Cl)cc1Cl (stereo unspecified),6.67%
10,Cc1ccc(-c2ccnc3nc(Sc4ncc(C(F)(F)F)cc4Cl)nn23)cc1,41.4% (active)
11,O=C(CN1C2CCC1CC(NC(=O)C1CC1)C2)NCc1ccccc1 (stereo unspecified),35.8% (active)
12,COc1ccc(CNC(=O)c2ccc(Br)s2)cc1OC,-0.0485%
13,O=C(NC1CCCC1)c1cc(-c2ccccc2)on1,37.3% (active)
14,Cc1cc2c(cc1S(=O)(=O)NCc1ccc(Cl)cc1)OCC(=O)N2,-19.4%
15,NS(=O)(=O)c1ccccc1NC(=O)c1c(O)c2ccccc2[nH]c1=O,5.41%
16,COc1ccc2c(c1)c1ncn(Cc3ccccn3)c(=O)c1n2C,-9.72%
17,CCOc1ccc(CNC(=O)C2CC(=O)N(C3CCCC3)C2)cc1OC (stereo unspecified),8.98%
18,Cc1cc(C)cc(N(CC(=O)Nc2c(C)n(C)n(-c3ccccc3)c2=O)S(C)(=O)=O)c1,-7.93%
19,OCC[C@H]1C[C@H](O)[C@@H](O)[C@]2(CCCCO2)O1,-7.25%
20,CCn1nccc1C(=O)Nc1ccc(Cl)c(Cl)c1,44.5% (active)
21,CCOC(=O)c1cc(C)nc(S(C)(=O)=O)c1C#N,13.5%
22,CCCCNC(=O)C1(O)c2ccccc2NC(=O)N1c1ccc(Cl)cc1 (stereo unspecified),19.1%
